# Laboratory results from PubChem BioAssay.
# The source made the active and inactive calls.
# Experiments:
# [1] = tested on: Human papillomavirus type 1a protein E7 (residues 44-93); assay: HPV1a E7 fragment binders on microarrays, primary screen, biochemical, small-molecule microarray, residues 44-93, 635 nm fluorescence (AID 1108); conditions: small-molecule microarray binding, fluorescence 635 nm; higher = more signal;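 further: E7 fragment applied at 1 µg/mL in TBST for 1 h at 4 C; score combines spot fluorescence with its signal to noise ratio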
# [2] = modulators of HCV replicon luciferase signal, primary screen, HCV replication inhibitor project, Huh7 cells, luciferase reporter (AID 1109); conditions: 48 h, higher = more signal;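 further: huh7 hepatoma cells harbouring a luciferase neomycin HCV replicon reporter; luciferase luminescence as measure of HCV replicon replication; test concentration not given here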
# [3] = biological target: Left-right determination factor 2 (Homo sapiens) (UniProt O00292); assay: LEFTY2 binders on small-molecule microarrays, primary screen, biochemical, small-molecule microarray, 635 nm fluorescence scan (AID 1110); conditions: LEFTY2 binding, higher = more signal
# Chain of Left-right determination factor 2 (Homo sapiens) (O00292 whole entry, looked up): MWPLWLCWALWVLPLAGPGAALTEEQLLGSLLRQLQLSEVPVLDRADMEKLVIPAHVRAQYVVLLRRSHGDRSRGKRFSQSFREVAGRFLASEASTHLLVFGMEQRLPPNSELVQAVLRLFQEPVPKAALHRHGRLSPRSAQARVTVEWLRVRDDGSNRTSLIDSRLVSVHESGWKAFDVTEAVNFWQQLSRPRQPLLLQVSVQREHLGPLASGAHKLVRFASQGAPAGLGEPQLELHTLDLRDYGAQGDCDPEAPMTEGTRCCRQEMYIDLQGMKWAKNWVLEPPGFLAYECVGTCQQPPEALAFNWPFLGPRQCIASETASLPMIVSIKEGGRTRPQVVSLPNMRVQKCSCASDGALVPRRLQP
# [4] = biological target: Calmodulin-1 (Homo sapiens) (UniProt P0DP23); assay: CALM1 binders on microarrays, EGTA buffer, profiling panel, biochemical, small-molecule microarray, Cy5-labelled CALM1 (AID 1111); conditions: Cy5-CALM1 binding fluorescence, higher = more signal;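 further: labelled calmodulin applied in Tris saline Tween buffer holding calcium plus EGTA and DTT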
# [5] = biological target: Calmodulin-1 (Homo sapiens) (UniProt P0DP23); assay: calcium-bound CALM1 binders on microarrays, profiling panel, artefact control for SMM control-protein annotation, biochemical, small-molecule microarray, Cy5-labelled CALM1, plus calcium (AID 1112); conditions: Cy5-CALM1 binding fluorescence, higher = more signal;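 further: score merges spot fluorescence with signal to noise from triplicate slides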
# [6] = small-molecule microarray binders of probe aWnt5a, primary screen, biochemical, biotinylated probe, 635/667 nm fluorescence (AID 1113); conditions: higher = more signal;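 further: score merges 667 nm fluorescence intensity with signal-to-noise per printed feature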
# [7] = small-molecule microarray binders of probe aShh, primary screen, biochemical, biotinylated probe, 635/667 nm fluorescence (AID 1114); conditions: higher = more signal;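 further: probe is biotin-labelled aShh protein from a stem cell growth factor screen; measures binding of labelled protein to compounds printed on the slide; score merges feature fluorescence at 667 nm with signal-to-noise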
# [8] = small-molecule microarray binders of probe aNog, primary screen, biochemical, biotinylated probe, 635/667 nm fluorescence (AID 1115); conditions: higher = more signal;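 further: probe is biotinylated aNog protein used at 0.15 µg/mL for 1 h at 4 C; z-score combines 667 nm fluorescence of each spot with its signal to noise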
# [9] = biological target: Torsin-1A-interacting protein 1 (Homo sapiens) (UniProt Q5JTV8); assay: LAP1 binders from COS7 cell lysate, primary screen, small-molecule microarray, 635/667 nm fluorescence (AID 1116); conditions: COS7-hLAP1 lysate binding, 635 nm fluorescence, higher = more signal
# Chain of Torsin-1A-interacting protein 1 (Homo sapiens) (Q5JTV8 whole entry, looked up): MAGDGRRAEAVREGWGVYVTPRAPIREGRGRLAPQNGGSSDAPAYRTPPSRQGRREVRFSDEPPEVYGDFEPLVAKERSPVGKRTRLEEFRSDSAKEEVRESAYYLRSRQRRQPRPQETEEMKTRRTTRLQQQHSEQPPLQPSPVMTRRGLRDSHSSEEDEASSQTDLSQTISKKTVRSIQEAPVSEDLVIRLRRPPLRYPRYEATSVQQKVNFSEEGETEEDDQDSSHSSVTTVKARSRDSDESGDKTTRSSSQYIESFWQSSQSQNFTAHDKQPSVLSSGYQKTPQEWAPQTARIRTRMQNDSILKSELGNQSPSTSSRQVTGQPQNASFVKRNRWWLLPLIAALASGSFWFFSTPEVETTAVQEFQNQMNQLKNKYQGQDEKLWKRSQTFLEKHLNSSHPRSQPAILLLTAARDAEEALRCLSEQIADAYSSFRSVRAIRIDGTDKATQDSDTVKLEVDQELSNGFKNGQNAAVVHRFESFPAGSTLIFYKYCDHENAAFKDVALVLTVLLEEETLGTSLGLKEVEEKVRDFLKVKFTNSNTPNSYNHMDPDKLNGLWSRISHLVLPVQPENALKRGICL
# [10] = biological target: Alpha-bungarotoxin (Bungarus multicinctus) (UniProt P60615); assay: alpha-bungarotoxin binders on microarray, profiling panel, artefact control for SMM control protein annotation, biochemical, small-molecule microarray, Alexa647 label, 635/667 nm fluorescence (AID 1117); conditions: alpha-BTX-A647 binding fluorescence, higher = more signal
# Chain of Alpha-bungarotoxin (Bungarus multicinctus) (P60615 whole entry, looked up): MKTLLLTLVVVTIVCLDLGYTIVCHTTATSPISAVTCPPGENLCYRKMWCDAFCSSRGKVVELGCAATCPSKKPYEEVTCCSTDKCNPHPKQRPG
# Albumin (Bos taurus) = Albumin (Bos taurus) (UniProt P02769); assay: bovine serum albumin binders on microarray, profiling panel, artefact control for SMM control protein annotation, biochemical, small-molecule microarray, Alexa647 label, 635/667 nm fluorescence (AID 1118); conditions: BSA-A647 binding, fluorescence 635 nm, higher = more signal;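 further: score merges 667 nm emission intensity and signal-to-noise per printed compound spot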
# Chain of Albumin (Bos taurus) (P02769 whole entry, looked up): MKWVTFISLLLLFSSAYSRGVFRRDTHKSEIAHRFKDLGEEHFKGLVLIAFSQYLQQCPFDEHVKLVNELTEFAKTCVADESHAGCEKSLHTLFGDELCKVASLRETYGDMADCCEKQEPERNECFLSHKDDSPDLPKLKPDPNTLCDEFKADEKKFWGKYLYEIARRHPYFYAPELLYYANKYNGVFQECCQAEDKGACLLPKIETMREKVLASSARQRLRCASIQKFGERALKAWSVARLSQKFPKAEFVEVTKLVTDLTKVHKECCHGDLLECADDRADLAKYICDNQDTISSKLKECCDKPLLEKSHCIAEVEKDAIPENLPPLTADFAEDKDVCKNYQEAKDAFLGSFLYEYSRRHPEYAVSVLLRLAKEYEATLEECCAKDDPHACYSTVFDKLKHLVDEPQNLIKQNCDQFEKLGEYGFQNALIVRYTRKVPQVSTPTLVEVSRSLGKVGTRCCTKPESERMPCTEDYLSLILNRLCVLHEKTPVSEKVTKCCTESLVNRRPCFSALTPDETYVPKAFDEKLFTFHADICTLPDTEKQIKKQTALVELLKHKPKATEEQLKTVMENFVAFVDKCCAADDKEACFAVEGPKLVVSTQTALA
# [11] = small-molecule microarray binders of probe aXIP, primary screen, biochemical, NeuroSMM set, 635/667 nm fluorescence (AID 1119); conditions: higher = more signal, called active from +8 up or from −8 down;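 further: probe is the protein aXip251-270 applied at 1 µg/mL to compound-printed slides; binding of probe to printed compounds measured as 667 nm fluorescence plus signal to noise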
# [12] = small-molecule binders of probe aNOTCH3, primary screen, biochemical, small-molecule microarray, 635/667 nm fluorescence (AID 1120); conditions: higher = more signal;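 further: probe is a biotin-tagged antibody raised against NOTCH3 rather than NOTCH3 protein; score merges spot fluorescence near 667 nm with spot signal to noise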
# [13] = small-molecule binders of probe aNOTCH2, primary screen, biochemical, small-molecule microarray, 635/667 nm fluorescence (AID 1121); conditions: higher = more signal;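 further: score merges feature fluorescence read at 667 nm with its signal to noise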
# [14] = biological target: Carbonic anhydrase 2 (Homo sapiens) (UniProt P00918); assay: CAII small-molecule binders, profiling panel, biochemical, small-molecule microarray, Alexa647-labelled CAII (AID 1122); conditions: CAII-A647 binding fluorescence, higher = more signal
# [15] = COS7 lysate on small-molecule microarray, probe aHis, 635 nm (AID 1123); conditions: COS7 cell lysate, fluorescence, higher = more signal;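 further: z-score combines 667nm fluorescence intensity with signal-to-noise per printed compound spot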
# [16] = compound binding in COS7 lysate, probe aLAP1, primary screen, cell lysate, small-molecule microarray (AID 1124); conditions: probe aLAP1, fluorescence, higher = more signal;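 further: lysate comes from COS7 cells expressing LAP1 and is applied at 0.3 µg/mL; score merges spot fluorescence near 667 nm with signal-to-noise over triplicate slides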
# Sam68 (KHDRBS1) = assay: Sam68 small-molecule binders, primary screen, biochemical, small-molecule microarray, 635 nm fluorescence (AID 1125); conditions: small-molecule microarray binding, higher = more signal;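 further: score merges 667 nm channel intensity with signal to noise over triplicate slides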
# [17] = tested on: Chordin-like protein 2 (CHRDL2); assay: CHRDL2 small-molecule binders, primary screen, biochemical, small-molecule microarray, 635 nm fluorescence (AID 1126); conditions: small-molecule microarray binding, fluorescence 635 nm; higher = more signal;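 further: printed compound slides probed with Chrdl2 protein at 4 µg/mL for 1 h at 4 C; score merges 667 nm emission intensity with signal to noise over three replicate slides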
# [18] = biological target: Concanavalin-A (Canavalia ensiformis) (UniProt P02866); assay: ConA small-molecule binders, primary screen, artefact control for SMM control protein annotation, biochemical, small-molecule microarray, Alexa647 label, 635 nm (AID 1127); conditions: ConA-A647 binding fluorescence, higher = more signal;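 further: z combines 667 nm emission intensity with signal-to-noise across three replicate slides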
# Chain of Concanavalin-A (Canavalia ensiformis) (P02866 whole entry, looked up): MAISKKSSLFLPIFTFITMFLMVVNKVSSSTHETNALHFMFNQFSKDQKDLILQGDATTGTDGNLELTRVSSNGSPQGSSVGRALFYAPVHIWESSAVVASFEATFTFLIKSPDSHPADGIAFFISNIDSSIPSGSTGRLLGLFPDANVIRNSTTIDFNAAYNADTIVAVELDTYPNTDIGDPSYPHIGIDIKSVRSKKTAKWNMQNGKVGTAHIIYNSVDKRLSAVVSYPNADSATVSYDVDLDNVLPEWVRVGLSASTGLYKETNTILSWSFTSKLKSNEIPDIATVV
SMILES,composite z-score [1],z-score [2],composite z-score [3],composite z-score [4],composite z-score [5],composite z-score [6],composite z-score [7],composite z-score [8],composite z-score [9],composite z-score [10],composite z-score (Albumin (Bos taurus)),composite Z-score [11],composite z-score [12],composite z-score [13],composite z-score [14],composite z-score [15],composite z-score [16],composite z-score (Sam68 (KHDRBS1)),composite z-score [17],composite z-score [18]
C=C[C@H](OC)[C@@H](OC(=O)Nc1ccc(SC)cc1)c1ccc(O)c(F)c1,0.998,3.8,-0.367,0.0665,-0.0093,-0.0486,0.0008,-0.443,1.31,0.358,0.661,1.13 (inactive),0.0864,-0.182,0.699,2.82,0.694,1.24,-0.267,0.187
C[C@@H]1NC(=O)[C@H](Cc2ccccc2)NC(=O)[C@@]23C(=O)N[C@@H](Cc4ccccc4)C2[C@H](C)[C@@]2(C)O[C@H]2C3/C=C/C/C=C\CNC1=O (stereo not given in full),-2.69,-1.06,-0.122,-0.472,-1.06,-0.124,-0.0474,-0.238,0.0403,-0.576,0.0296,0.0437 (inactive),-0.0996,0.364,0.82,-0.741,-0.634,-0.276,0.399,-0.265
CC(C)N1CC=CC23O[C@@H]4/C=C\CCCOC(=O)C4[C@H]2C(=O)N(CCO)[C@@H]3C1=O (stereo not given in full),-0.526,-0.648,-0.999,-0.428,-0.793,-0.188,-0.0769,-0.0624,2.9,-0.493,0.767,1.95 (inactive),-0.0918,-0.0874,0.893,0.572,1.43,0.534,-1.4,0.329
C[C@]1(C(=O)NCc2ccccc2)c2ccccc2C(=O)N(Cc2cc(C(F)(F)F)cc(C(F)(F)F)c2)[C@H]1c1ccc(CO)cc1,1.1,-2.06,0.159,0.956,0.844,-0.0519,1.39,-0.0047,0.541,0.615,0.157,-0.471 (inactive),0.154,0.0827,0.529,0.9,0.158,1.3,0.242,0.677
C=C(CCCC)/C(=C/C[C@H](OC(=O)c1ccncc1)c1cccc(OCCO)c1)c1cc(C(=O)OC)ccc1OC,0.799,-2.61,0.385,0.267,-0.784,0.0394,0.14,-0.226,0.516,0.582,-0.2,-0.331 (inactive),0.074,-0.131,0.0309,1.09,-0.132,0.711,0.363,0.724
